Results published in PubChem BioAssay AID1159580 (chemical genetic matrix, 2015).
Hit rate of the full screen: of about 5,500 compounds, about 2,000 (36%) were called active. About 18% were inconclusive and are not listed. No stated cut-off is given here; in the data, active means normalized growth mostly below about 0.91 (no sharp cut-off); inconclusive means no clear call, values can overlap the other calls; inactive means mostly above about 0.92. The list shows a part of the results.

Experiment: chemical genetic growth profiling, strain panel (AID 1159580);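 further: tested at 20 µM; growth read once vehicle control cultures reached saturation at 30 °C; 1 = growth at the plate median or of vehicle wells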
Conditions: growth OD

Measured: normalized growth

Cc1cc(/C=N/NC(N)=S)c2c(C)ccc(C(C)C)cc1-2
inactive: S. cerevisiae deletion strains, locus YAL013W, strain DEP1, stronger effect = lower value 1.02 | S. cerevisiae deletion strains, locus YBR229C, strain ROT2, stronger effect = lower value 1.04 | S. cerevisiae deletion strains, locus YCL061C, strain MRC1, stronger effect = lower value 1.02 | S. cerevisiae deletion strains, locus YDL101C, strain DUN1, stronger effect = lower value 1.05 | S. cerevisiae deletion strains, locus YDL134C, strain PPH21, stronger effect = lower value 1.01 | S. cerevisiae deletion strains, locus YDR150W, strain NUM1, stronger effect = lower value 1 | S. cerevisiae deletion strains, locus YEL061C, strain CIN8, stronger effect = lower value 1.01 | S. cerevisiae deletion strains, locus YGR078C, strain PAC10, stronger effect = lower value 1.01 | S. cerevisiae deletion strains, locus YHR030C, strain SLT2, stronger effect = lower value 1.12 | S. cerevisiae deletion strains, locus YHR087W, strain rtc3, stronger effect = lower value 1.06 | S. cerevisiae deletion strains, locus YJR043C, strain POL32, stronger effect = lower value 1.01 | S. cerevisiae deletion strains, locus YJR075W, strain HOC1, stronger effect = lower value 1.02 | S. cerevisiae deletion strains, locus YLR039C, strain RIC1, stronger effect = lower value 1.02 | S. cerevisiae deletion strains, locus YLR058C, strain SHM2 (second series), stronger effect = lower value 1.03 | S. cerevisiae deletion strains, locus YLR085C, strain ARP6, stronger effect = lower value 1.03 | S. cerevisiae deletion strains, locus YLR262C, strain YPT6, stronger effect = lower value 1.02 | S. cerevisiae deletion strains, locus YML094W, strain GIM5, stronger effect = lower value 1.07 | S. cerevisiae deletion strains, locus YMR219W, strain ESC1, stronger effect = lower value 1.03 | S. cerevisiae deletion strains, locus YMR263W, strain SAP30, stronger effect = lower value 0.986 | S. cerevisiae deletion strains, locus YNL153C, strain GIM3, stronger effect = lower value 1.02 | S. cerevisiae deletion strains, locus YNL298W, strain CLA4 (second series), stronger effect = lower value 1.05 | S. cerevisiae deletion strains, locus YNR030W, strain Alg12, stronger effect = lower value 1.08 | S. cerevisiae deletion strains, locus YPL055C, strain LGE1, stronger effect = lower value 1.04 | S. cerevisiae deletion strains, locus YPL241C, strain CIN2, stronger effect = lower value 1.01 | S. cerevisiae deletion strains, locus YPR135W, strain CTF4, stronger effect = lower value 1.17 | S. cerevisiae strains, strain wild type, stronger effect = lower value 1.02
active: S. cerevisiae deletion strains, locus YNL322C, strain KRE1, stronger effect = lower value 1.06 [resistant]
